HepG2 tox: kills HepG2 cells in TGF-b inhibitor counter-screen. HepG2 CAGA-GFP viability, ATP luminescence, 18 h. Potency, µM (series often up to 46.1 µM), inactives show at the top dose activity change, negative = cytotoxicity, usual class: cytotoxic. actives 0.76% (n = 410,000). AID 588856; note: potency is the fitted concentration of half-maximal effect
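HepG2 CAGA-GFP cells (1000/well, DMEM with 1% FBS) received compound, then TGF-beta at 500 pg/mL final, and were incubated 18 hours at 37 degrees C. Viability was read by CellTiter-Glo luminescence. Media-only wells were set as complete cell-killing and DMSO as no toxicity.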
IL-1B inflam inh: inflammasome signaling inhibition, IL-1 beta readout; THP-1 LPS/ATP IL-1B secretion, AlphaLISA, 16 h; active compounds read low; AID 743279; activity change, % at 57.5 µM; actives 4.7% (n = 360,000); in the data active = activity change below about -50%; inconclusive = mostly about -30% to -49%; note: % is set by controls: 0 for no effect and ±100 for the full control effect
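THP-1 cells pretreated 1 hr with compounds (up to 57.5 uM final), then stimulated with LPS (250 ng/mL final) plus ATP (1.25 mM final); secreted IL-1B measured by AlphaLISA after 16 hr, decreased signal indicating inhibition.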
DT40 TDP1 CPT: growth inhibition of DT40 Tdp1-/-;hTDP1 cells with camptothecin (screen for TDP1 inhibitors). chicken DT40 Tdp1-/-;hTDP1 cells + 20 nM CPT, ATP luminescence, 48 h. Potency, µM (titrated, usually from 46.2 µM), for inactives: at the top dose activity change, negative = growth inhibition, most hits filed as inhibitors. actives 12% (n = 420,000). AID 686979; note: potency is the fitted concentration of half-maximal effect; % is set by controls: 0 for no effect and ±100 for the full control effect; nearly all actives have a fitted effect of over 55% in size
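Chicken DT40 Tdp1-/- cells stably complemented with human TDP1 were seeded at 400 cells/well in medium containing 20 nM camptothecin, exposed to pin-transferred compounds, and grown at 37 °C for at least 48 hr. Viability was read as ATP luminescence.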
TDP1 block: inhibitors of human tyrosyl-DNA phosphodiesterase TDP1 | Q9NUW8 | recombinant TDP1, AlphaScreen DNA substrate cleavage | Potency, µM (series often up to 130 µM), for the others: at the highest dose activity change, negative = inhibition, hits mostly inhibitors | actives 0.28% (n = 350,000) | AID 485290; note: potency is the fitted concentration of half-maximal effect; % is set by controls: 0 for no effect and ±100 for the full control effect; nearly all actives have a fitted effect of over 40% in size
Target sequence (Q9NUW8 whole entry, looked up): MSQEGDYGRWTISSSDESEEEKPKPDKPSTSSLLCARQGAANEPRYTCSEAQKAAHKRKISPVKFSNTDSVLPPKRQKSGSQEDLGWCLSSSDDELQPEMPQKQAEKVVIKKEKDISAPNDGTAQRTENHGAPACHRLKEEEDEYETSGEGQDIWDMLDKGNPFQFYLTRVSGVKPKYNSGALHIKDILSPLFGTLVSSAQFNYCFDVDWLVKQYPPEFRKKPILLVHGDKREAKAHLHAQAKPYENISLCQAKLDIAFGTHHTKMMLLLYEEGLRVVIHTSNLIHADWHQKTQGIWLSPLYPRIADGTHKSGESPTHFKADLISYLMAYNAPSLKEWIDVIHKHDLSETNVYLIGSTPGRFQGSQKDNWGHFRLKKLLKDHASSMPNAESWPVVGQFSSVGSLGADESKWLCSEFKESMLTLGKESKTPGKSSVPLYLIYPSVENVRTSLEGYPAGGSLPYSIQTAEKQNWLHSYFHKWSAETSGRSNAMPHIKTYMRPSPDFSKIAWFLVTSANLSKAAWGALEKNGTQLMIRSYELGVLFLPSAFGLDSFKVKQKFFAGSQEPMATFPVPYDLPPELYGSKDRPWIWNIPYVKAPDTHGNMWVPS
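Recombinant E. coli-expressed Tdp1 (1 nM) preincubated with compound 15 min at RT, then 5'-biotin/3'-phosphotyrosine-FITC DNA substrate (15 nM) added for 5 min. AlphaScreen beads (10 ug/ml) added, 10 min RT; tyrosine-FITC cleavage read as signal loss.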
TGFb SMAD3 inh: blocks TGF-b signaling. actives 1.2% (n = 410,000). AID 588855. HepG2 CAGA-GFP TGF-b/SMAD3 reporter, GFP fluorescence, 18 h; TGF-beta stimulated, 500 pg/mL final. Potency, µM (series often up to 46.1 µM), for the others: at the top dose activity, negative = inhibition, most hits filed as inhibitors; note: potency is the fitted concentration of half-maximal effect; % is set by controls: 0 for no effect and ±100 for the full control effect; nearly all actives have a fitted effect of over 65% in size
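Per well, imaged GFP fluorescence of HEPG2 CAGA-GFP cells gives the signal; cells get compound, then TGF-beta (500 pg/mL final), 18 h at 37 degrees C; %Activity versus -TGF-beta and +DMSO controls.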
TDP1 cell noCPT: qHTS for Inhibitors of human tyrosyl-DNA phosphodiesterase 1 (TDP1): qHTS in cells in absence of CPT. DT40 Tdp1-/- hTDP1 cells, no CPT, ATP luminescence, 48 h. Potency, µM (doses to about 46.2 µM), inactives show top-dose activity change, negative = growth inhibition, hits mostly inhibitors. AID 686978, 2013. actives 15% (n = 420,000); note: potency is the fitted concentration of half-maximal effect; % is set by controls: 0 for no effect and ±100 for the full control effect; nearly all actives have a fitted effect of over 55% in size
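Growth of hTDP1-complemented DT40 Tdp1-knockout cells is measured by ATP luminescence after at least 48 hr compound exposure at 37 °C, with DMSO substituting for the 20 nM CPT used in the parallel screen.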
An asterisk follows results filed as active; ? = inconclusive; · = no result given; [ ] = dose if it differs, or a comment. An excerpt weighted towards active compounds, which were near 19% of everything screened. Unless noted, calls come from the whole dose curve; as a rule, active = well fitted curve in the direction sought with a large enough effect; inconclusive = small, poorly fitted or top-dose-only effect, or another doubt; inactive = no such curve, though single readings can be large; an effect the other way counts as inactive or inconclusive.

SMILES	HepG2 tox	IL-1B inflam inh	DT40 TDP1 CPT	TDP1 block	TGFb SMAD3 inh	TDP1 cell noCPT
COc1ccccc1CN1CC[C@@]2(CCCN(C(=O)c3cccc(F)c3)C2)C1	·	·	7.4%	·	·	-22.8%
CC1=C(c2cccc(Cl)c2)S(=O)(=O)NC1=NCc1ccccc1C	-13.2%	·	?	2.9%	-11.3%	?
CC1(C)CC(=O)CC(C2(O)C(=O)N(Cc3ccccc3)c3ccccc32)O1 (centres undefined)	-6.3%	21.0	2.59µM*	-5.3%	-5.4%	1.84µM*
COc1cccc(NC(=O)c2ccc(NCCCN3CCC(C)CC3)c([N+](=O)[O-])c2)c1	-25.6%	-64.5*	?	2.3%	-21.1%	16.4µM*
Cc1oc2ncnc(N3CCOCC3)c2c1C(=O)N1CCN(c2cccc(C(F)(F)F)c2)CC1	-30.0%	·	?	4.2%	?	-13.2%
COc1cc2c(cc1OC)n(CC(=O)Nc1ccc(C)cc1C)c(=O)n1nc(-c3ccccc3)nc21	1.6%	·	7.5%	0.9%	-1.6%	6.0%
Cc1[nH]n(-c2nc(-c3ccc(Cl)cc3)cs2)c(=O)c1N=Nc1ccc(O)cc1	2.0%	-51.4*	2.59µM*	3.0%	5.7%	5.8µM*
Brc1ccc(CN2CCc3nc(Nc4ccccc4)ncc3C2)s1	-22.2%	·	?	1.2%	?	?
Cc1ccc(-c2cc(C(=O)N/N=C/c3ccco3)n[nH]2)s1	-18.5%	-6.7	-26.3%	2.3%	5.7%	?
Cc1ccc(-c2cnc3cc(C)nn3c2)cc1	0.1%	-14.9	-3.6%	-5.9%	2.6%	?
Cc1ccc2c(c1)c1c(c(=O)n(Cc3ccccc3)c(=O)n1CC(=O)Nc1ccccc1C)n2C	-2.7%	·	-16.2%	5.6%	1.8%	-21.4%
COc1ccccc1N1CCN(C(=O)N2CCOCC2)CC1	-33.0%	0.0	-12.7%	1.1%	17.1%	-20.1%
O=C(Nc1nc2ccccc2s1)c1cccc(S(=O)(=O)N2CCc3ccccc32)c1	-13.9%	25.0	-23.5%	5.0%	?	10.3µM*
CCCc1cc(=O)[nH]c(SCC(=O)N2CCc3ccccc3C2)n1	-30.0%	61.3	-1.9%	-0.5%[56.1 µM]	-20.8%	0.5%
CN1CCN(C(=O)CSc2cc(=O)n(C)c3ccccc23)CC1	-0.2%	-26.0	0.7%	-10.8%	2.5%	25.7%
O=C(c1ccccc1)N1CCN(S(=O)(=O)c2cccc(NS(=O)(=O)c3ccccc3)c2)CC1	-0.7%	6.9	9.4%	2.7%	2.2%	-17.7%
CCCCNC(=O)c1nn(-c2ccc(C)cc2)c(=O)c2c1c1ccccc1n2C	-18.4%	·	8.2µM*	-4.7%	-7.0%	2.59µM*
CC(Oc1ccc2oc3ccccc3c2c1)C(=O)NC12CC3CC(CC(C3)C1)C2 (centres undefined)	-31.0%	-9.7	16.4µM*	0.0%	?	29.1µM*
CCCCCOC(=O)Cc1c(O)c2ccccc2n(C)c1=O	0.8%	-19.7	16.4µM*	2.1%	-4.8%	16.4µM*
CCc1ccc(S(=O)(=O)Nc2c(C)nn(C)c2C)cc1	1.3%	19.4	11.2µM*	0.0%	-39.0%	11.2µM*
COCc1c(C(=O)N2CCN(Cc3ccc(C#N)cc3)CC2)oc2ccccc12	-4.3%	-10.9	-29.8%	6.2%	-4.2%	20.6µM*
COc1ccc(C(=O)CCN2CCN(c3ccccc3OC)CC2)cc1	-167.7%	?	3.66µM*	8.2%	?	5.17µM*
COC(=O)c1c(C)[nH]c(C(=O)OC(C)C(=O)N2CCOCC2)c1C (centres undefined)	13.4%	10.3	15.1%	0.3%	-16.2%	-0.8%
CCOC(=O)C1CCN(c2cc3c(cc2NC(=O)c2ccc(Cl)cc2)n(C)c(=O)n3C)CC1	-0.6%	·	8.2µM*	-4.3%[12.3 µM]	-1.4%	2.59µM*

High-throughput results as filed in PubChem.
